Measured values published in PubChem BioAssay AID1159580 (chemical genetic matrix, 2015).
Where “and” joins values, the source holds several entries; their conditions need not be identical. Equal values may be shown once. Hit rate of the full screen: of about 5,500 compounds, about 2,000 (36%) were called active. About 18% were inconclusive and are not listed. No stated cut-off is given here; in the data, active means normalized growth mostly below about 0.91 (no sharp cut-off); inconclusive means no clear call, values can overlap the other calls; inactive means mostly above about 0.92. This is one part of the list.

Assay: chemical genetic growth profiling, strain panel (AID 1159580);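 further: tested at 20 µM; growth read once vehicle control cultures reached saturation at 30 °C; 1 = growth at the plate median or of vehicle wells; lower values mean less growth of the strain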
Settings: growth OD

Measured: normalized growth

CC(=O)[C@@]1(O)CCC2C3C=C(Cl)C4=CC(=O)[C@@H]5CC5[C@]4(C)C3CC[C@@]21C (some centres not stated)
inactive: S. cerevisiae deletion strains, locus YAL013W, strain DEP1, active compounds read low 1.02 | S. cerevisiae deletion strains, locus YBR021W, strain FUR4, active compounds read low 0.996 | S. cerevisiae deletion strains, locus YBR229C, strain ROT2, active compounds read low 1.01 | S. cerevisiae deletion strains, locus YCL029C, strain bik1, active compounds read low 1.02 | S. cerevisiae deletion strains, locus YDL035C, strain GPR1, active compounds read low 1 | S. cerevisiae deletion strains, locus YDL074C, strain BRE1, active compounds read low 0.991 | S. cerevisiae deletion strains, locus YDL101C, strain DUN1, active compounds read low 1.01 | S. cerevisiae deletion strains, locus YDL134C, strain PPH21, active compounds read low 1.01 | S. cerevisiae deletion strains, locus YDL185W, strain tfp1, active compounds read low 1.01 | S. cerevisiae deletion strains, locus YDL192W, strain arf1, active compounds read low 0.998 | S. cerevisiae deletion strains, locus YDR101C, strain arx1, active compounds read low 1.01 | S. cerevisiae deletion strains, locus YDR150W, strain NUM1, active compounds read low 1.02 | S. cerevisiae deletion strains, locus YDR162C, strain NBP2, active compounds read low 1 | S. cerevisiae deletion strains, locus YDR318W, strain mcm21, active compounds read low 1 | S. cerevisiae deletion strains, locus YDR388W, active compounds read low 1.01 | S. cerevisiae deletion strains, locus YDR502C, strain sam2, active compounds read low 1.01 | S. cerevisiae deletion strains, locus YEL061C, strain CIN8, active compounds read low 1.01 | S. cerevisiae deletion strains, locus YER110C, active compounds read low 1.02 | S. cerevisiae deletion strains, locus YER155C, strain BEM2, active compounds read low 0.998 | S. cerevisiae deletion strains, locus YER167W, strain BCK2, active compounds read low 0.988 | S. cerevisiae deletion strains, locus YGL078C, strain dbp3, active compounds read low 1 | S. cerevisiae deletion strains, locus YGL086W, strain mad1, active compounds read low 1.01 | S. cerevisiae deletion strains, locus YGL248W, strain PDE1, active compounds read low 1 | S. cerevisiae deletion strains, locus YGR078C, strain PAC10, active compounds read low 0.999 | S. cerevisiae deletion strains, locus YGR135W, strain pre9, active compounds read low 1.01 | S. cerevisiae deletion strains, locus YGR229C, strain SMI1, active compounds read low 1.01 | S. cerevisiae deletion strains, locus YGR252W, strain gcn5, active compounds read low 0.952 | S. cerevisiae deletion strains, locus YHR030C, strain SLT2, active compounds read low 1.01 and 1.03 | S. cerevisiae deletion strains, locus YHR079C, strain IRE1 (second series), active compounds read low 1.02 | S. cerevisiae deletion strains, locus YHR079C, strain IRE1, active compounds read low 1.05 | S. cerevisiae deletion strains, locus YHR094C, strain hxt1, active compounds read low 1.01 | S. cerevisiae deletion strains, locus YHR129C, strain ARP1, active compounds read low 1 | S. cerevisiae deletion strains, locus YHR200W, strain rpn10, active compounds read low 1.02 | S. cerevisiae deletion strains, locus YIL066C, strain RNR3, active compounds read low 1.01 | S. cerevisiae deletion strains, locus YIL073C, strain SPO22, active compounds read low 1.01 | S. cerevisiae deletion strains, locus YIL125W, strain kgd1, active compounds read low 1.01 | S. cerevisiae deletion strains, locus YIR030C, strain dcg1, active compounds read low 1.02 | S. cerevisiae deletion strains, locus YJL095W, strain BCK1, active compounds read low 1.02 and 1.03 | S. cerevisiae deletion strains, locus YJL134W, strain LCB3, active compounds read low 1.01 | S. cerevisiae deletion strains, locus YJL168C, strain set2, active compounds read low 1.01 | S. cerevisiae deletion strains, locus YJL187C, strain SWE1 (second series), active compounds read low 1.02 | S. cerevisiae deletion strains, locus YJR043C, strain POL32, active compounds read low 1 | S. cerevisiae deletion strains, locus YJR066W, strain TOR1, active compounds read low 0.95 | S. cerevisiae deletion strains, locus YJR075W, strain HOC1, active compounds read low 1.03 | S. cerevisiae deletion strains, locus YKL009W, strain mrt4, active compounds read low 0.999 | S. cerevisiae deletion strains, locus YKL068W, active compounds read low 1.01 | S. cerevisiae deletion strains, locus YKL085W, strain MDH1 (second series), active compounds read low 0.999 | S. cerevisiae deletion strains, locus YKL085W, strain MDH1, active compounds read low 0.999 | S. cerevisiae deletion strains, locus YKL190W, strain CNB1, active compounds read low 1.01 | S. cerevisiae deletion strains, locus YKR001C, strain vps1, active compounds read low 0.995 | S. cerevisiae deletion strains, locus YLR039C, strain RIC1, active compounds read low 0.984 | S. cerevisiae deletion strains, locus YLR058C, strain SHM2, active compounds read low 1.01 | S. cerevisiae deletion strains, locus YLR102C, strain apc9, active compounds read low 1.01 | S. cerevisiae deletion strains, locus YLR113W, strain HOG1, active compounds read low 0.974 | S. cerevisiae deletion strains, locus YLR262C, strain YPT6, active compounds read low 1 | S. cerevisiae deletion strains, locus YLR268W, strain sec22, active compounds read low 1.02 | S. cerevisiae deletion strains, locus YLR330W, strain CHS5, active compounds read low 1.01 | S. cerevisiae deletion strains, locus YLR342W, strain FKS1 (second series), active compounds read low 1.01 | S. cerevisiae deletion strains, locus YLR371W, strain rom2, active compounds read low 1.02 | S. cerevisiae deletion strains, locus YLR418C, strain cdc73, active compounds read low 0.993 | S. cerevisiae deletion strains, locus YML016C, strain PPZ1, active compounds read low 1.02 | S. cerevisiae deletion strains, locus YML032C, strain rad52, active compounds read low 1.02 | S. cerevisiae deletion strains, locus YML124C, strain tub3, active compounds read low 1.01 | S. cerevisiae deletion strains, locus YMR078C, strain ctf18, active compounds read low 1 | S. cerevisiae deletion strains, locus YMR223W, strain ubp8, active compounds read low 1.01 | S. cerevisiae deletion strains, locus YMR263W, strain SAP30, active compounds read low 1.02 | S. cerevisiae deletion strains, locus YMR307W, strain GAS1, active compounds read low 0.943 | S. cerevisiae deletion strains, locus YNL067W, strain RPL9B, active compounds read low 1.02 | S. cerevisiae deletion strains, locus YNL128W, strain TEP1, active compounds read low 1.03 | S. cerevisiae deletion strains, locus YNL153C, strain GIM3, active compounds read low 1.01 | S. cerevisiae deletion strains, locus YNL183C, strain NPR1, active compounds read low 0.958 | S. cerevisiae deletion strains, locus YNL233W, strain BNI4, active compounds read low 0.987 | S. cerevisiae deletion strains, locus YNL250W, strain rad50, active compounds read low 1.01 | S. cerevisiae deletion strains, locus YNL271C, strain bni1, active compounds read low 1.01 | S. cerevisiae deletion strains, locus YNL298W, strain CLA4, active compounds read low 1.01 | S. cerevisiae deletion strains, locus YNL307C, strain MCK1, active compounds read low 1 | S. cerevisiae deletion strains, locus YNL322C, strain KRE1, active compounds read low 1.01 | S. cerevisiae deletion strains, locus YNR052C, strain pop2, active compounds read low 1.01 | S. cerevisiae deletion strains, locus YOL006C, strain TOP1, active compounds read low 1.02 | S. cerevisiae deletion strains, locus YOL012C, strain htz1 1.53 | S. cerevisiae deletion strains, locus YOL147C, strain pex11, active compounds read low 1 | S. cerevisiae deletion strains, locus YOR061W, strain CKA2, active compounds read low 1.01 | S. cerevisiae deletion strains, locus YOR069W, strain VPS5, active compounds read low 1.01 | S. cerevisiae deletion strains, locus YOR136W, strain idh2, active compounds read low 1 | S. cerevisiae deletion strains, locus YOR144C, strain elg1, active compounds read low 1 | S. cerevisiae deletion strains, locus YOR184W, strain ser1, active compounds read low 1 | S. cerevisiae deletion strains, locus YOR231W, strain MKK1, active compounds read low 1.01 | S. cerevisiae deletion strains, locus YOR316C, strain cot1, active compounds read low 1.01 | S. cerevisiae deletion strains, locus YPL055C, strain LGE1, active compounds read low 1.01 | S. cerevisiae deletion strains, locus YPL241C, strain CIN2, active compounds read low 1.01 | S. cerevisiae deletion strains, locus YPL256C, strain CLN2, active compounds read low 1.04 | S. cerevisiae deletion strains, locus YPR119W, strain clb2, active compounds read low 1 | S. cerevisiae deletion strains, locus YPR141C, strain kar3, active compounds read low 0.998 | S. cerevisiae deletion strains, locus YPR163C, strain tif3, active compounds read low 1.01 | S. cerevisiae deletion strains, locus YPR167C, strain met16, active compounds read low 1.01 | S. cerevisiae deletion strains, strain wtn01, active compounds read low 1.02 | S. cerevisiae strains, strain wild type, active compounds read low 1
